# Screening data from PubChem.
# D3 ag: agonists of human D3 dopamine receptor. hit rate 0.58% among 410,000. D3R DiscoveRx beta-arrestin cells, luminescence, 90 min. AID 652048. max activation, %. P35462; in the data active = max activation above about 30%; note: 0% is about no effect
# Target sequence (P35462 whole entry, looked up): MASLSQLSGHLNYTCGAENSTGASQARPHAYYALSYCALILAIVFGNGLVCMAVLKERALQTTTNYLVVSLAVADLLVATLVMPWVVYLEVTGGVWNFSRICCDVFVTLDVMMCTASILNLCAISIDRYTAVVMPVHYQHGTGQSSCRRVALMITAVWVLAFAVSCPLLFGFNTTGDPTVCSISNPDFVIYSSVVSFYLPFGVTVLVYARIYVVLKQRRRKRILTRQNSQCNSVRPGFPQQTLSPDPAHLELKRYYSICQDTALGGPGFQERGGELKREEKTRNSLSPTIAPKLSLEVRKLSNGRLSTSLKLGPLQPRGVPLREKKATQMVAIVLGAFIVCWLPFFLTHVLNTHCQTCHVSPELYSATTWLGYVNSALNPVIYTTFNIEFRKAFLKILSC
#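 Agonist mode: compounds and dopamine controls were applied to plated cells for 90 min at 37 degrees C after an overnight attachment at 1500 cells/well. Luminescent read-out followed 30 - 60 minutes at room temperature with DiscoveRx detection reagent.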
# D3 antag: D3 dopamine receptor (human) antagonism. P35462. D3R cells, DiscoveRx beta-arrestin luminescence, antagonist mode; hits give low values. max response, negative = inhibition, %. hit rate 2.5% among 360,000; in the data active = max response below about -50%; inconclusive = no clear call, values can overlap the other calls; note: % is set by controls: 0 for no effect and ±100 for the full control effect
#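 Cells expressing the human receptor were seeded at 1500 cells/well, incubated overnight at 37 degrees C in 5% CO2, then exposed to library compounds with dopamine controls for 90 minutes at 37 degrees C before luminescent detection.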
# D1 antagonist: blocks dopamine activation of the human D1 receptor. P21728. HEK293 TREx D1 cells, calcium flux, dopamine EC80; hits give low values. activity change, negative = inhibition, % at 10 µM. hit rate 3.2% among 360,000; in the data active = activity change below about -30%; note: % is set by controls: 0 for no effect and ±100 for the full control effect
#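 After overnight tetracycline induction at 30 C, force-coupled D1 HEK293 cells took up a no-wash calcium dye at room temperature. Compounds were added and monitored 180 s, and the response to EC80 dopamine was then recorded.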
# D1 PAM: human D1 dopamine receptor positive modulation. potentiation, % at 10 µM. AID 504651. HEK293 TREx D1 cells, calcium flux, dopamine EC20 potentiation. P21728. hit rate 0.036% among 360,000; in the data active = potentiation above about 30%; note: 0% is about no effect
# D1 agonist: human D1 receptor agonism; P21728; HEK293 T-REx D1 cells, calcium flux, agonist mode; activation, % at 2 µM; hit rate 1% among 360,000; in the data active = activation above about 30%; note: 0% is about no effect
#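 Inducible HEK293 T-REx D1 cells, force-coupled to calcium signalling, were plated at 4000 cells/well with tetracycline and held overnight at 30 C. After no-wash calcium dye loading, compound-evoked calcium rise over 180 s flagged agonists.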
# * = called active by the depositor; ? = inconclusive; · = no result given; ! = not confirmed by another sample. Rows were chosen to be rich in hits. Some 6.1% of all compounds tested hit in one or more screens of this group.
SMILES,D3 ag,D3 antag,D1 antagonist,D1 PAM,D1 agonist
Cc1cccc(N=C2NC(=O)/C(=C/c3cccnc3)S2)c1C,-4.4,-60.5*,-5.3,-3.7,0.8
CCOC(=O)C1CCN(C(=O)CCNS(=O)(=O)c2ccc3c(c2)CCN3C(=O)CC)CC1,-3.3,27.9,18.4,-8.4,0.4
CCOC(=O)Cn1c(=O)n(C2CCCCC2)c2nc(-c3c(F)cccc3Cl)nc(C(N)=O)c21,-8.4,·,0.6,-0.9,4.6
Cc1ncc(CN2CCCCC2C(=O)Nc2ccc(Oc3ccccc3)nc2)cn1 (stereo unspecified),-4.4,29.0,-1.4,-1.1,-1.0
CCc1cc2c(=O)c(-c3nc(C)cs3)coc2cc1OC(C)C(=O)NCCO (stereo unspecified),0.6,10.4,-33.2*,-2.4,-0.1
CCOc1ccc(C2=CC(c3cc(Br)ccc3F)n3ncnc3N2)cc1Cl (stereo unspecified),0.6,·,-85.5*,-8.1,9.3
C=CCN(CC=C)C(=S)Nc1ccc2nsnc2c1,-0.4,-3.6,-23.1,-4.0,7.4
COc1[nH]c2ccc(F)cc2c1C(=O)OCC1CCN(CCNS(C)(=O)=O)CC1,-74.1,-55.2*,·,·,·
O=S(=O)(O)C1CCNCC1,·,·,-49.2*,-1.5,2.8
COc1ccc(NC(=O)COC(=O)Cc2cccs2)cc1Cl,1.4,0.0,·,·,·
CCCC(=O)Nc1ccc2c(c1)nc(CCN1CCN(c3ccccn3)CC1)n2C,57.0*,-5.1,0.2,-3.9,2.6
CCOC(=O)c1c(C)c(-c2ccccc2)n(CC(=O)NC2CCCCC2)c1C,-8.5,·,-12.5,-2.6,0.4
COc1cc(C(=O)N(CCc2ccccc2)C2=CC3CCC(C2)N3C)cc(OC)c1OC (stereo unspecified),-0.6,6.0,-18.3,-1.9,2.0
O=C(NCc1nc(-c2ccccc2)no1)c1cccs1,12.3,17.2,0.7,-1.6,3.4
CCC(Sc1nc2n[nH]c(C)c2c(=N)n1-c1cccc(Cl)c1C)C(=O)N(CC)CC (stereo unspecified),2.3,26.0,-40.9*,4.9,0.8
COc1cccc(CNC(=O)CSc2n[nH]c(-c3ccccc3Cl)n2)c1,-1.9,·,-21.6,-1.1,-1.7
CCN1CCN(c2cc(C)c3cc(NC(=S)NCCCN4CCc5ccccc5C4)ccc3n2)CC1,-20.2,-87.2*,3.6,-0.8,1.4
CN(Cc1ccccc1)C(=O)c1ccc2c(c1)N(Cc1ccccc1F)C(=O)c1ccccc1S2(=O)=O,-9.4,·,-18.9,-5.0,11.5
CC1(c2ccc(OC(F)F)cc2)NC(=O)N(CC(=O)N2CCN(C(=O)c3ccco3)CC2)C1=O (stereo unspecified),-2.5,-7.4,-30.2*,-0.6,2.3
Cc1cc2nc3c(=O)n(CCc4ccccc4)c(=O)[nH]c3nc2cc1N,-16.6,14.2,3.4,3.2,352.3*
COc1ccc(S(=O)(=O)N2CCC(C(=O)N[C@@H](C)C(=O)NCc3ccc(F)cc3)CC2)cc1,-12.3,-3.9,-34.9*,3.0,-0.4
O=C(c1cccc(N2C(=O)c3ccccc3C2=O)c1)N1CCCCCC1,-0.7,19.2,-0.5,-1.9,1.0
Cc1cc(C)cc(NC(=O)Cn2c(=O)n(Cc3ccc4c(c3)OCO4)c(=O)c3oc4ccccc4c32)c1,-40.4,·,0.9,-3.5,1.1
C[C@H](NC(=O)[C@H]1N2C(=O)c3ccccc3C2SC1(C)C)C(=O)N1CCC[C@H]1CO (stereo partly specified),-13.9,0.0,6.8,-4.7,40.0*
Cc1cc(C)c(NC(=O)C2CCCN2CCO)c(C)c1 (stereo unspecified),1.0,-8.4,13.3,-1.8,1.2
SMILES,D3 ag,D3 antag,D1 antagonist,D1 PAM,D1 agonist
Cc1nn(C(C)C)c(C)c1CN1CCC(C(=O)Nc2cccc(-c3cccc(F)c3)c2)CC1,-18.6,-53.4*,8.0,-7.0,31.5*
O=C(CN1CCOCC1)N1c2ccccc2Sc2ccccc21,1.2,-6.5,1.2,1.8,1.5
Cc1ccc(CC(=O)Nc2ccc(F)c([N+](=O)[O-])c2)cc1C,2.3,15.9,-34.6*,-4.1,8.8
CCN(Cc1ccccc1)Cc1c(F)cccc1F,-11.7,-13.1,-3.2,-2.5,1.3
Cc1cccc(NC(=O)c2ccc3snnc3c2)c1C,-0.3,·,2.0,3.5,-1.5
Cc1c(OCC(=O)NCC(O)c2ccccc2)ccc2c(-c3ccccc3)cc(=O)oc12 (stereo unspecified),32.8*,34.8,2.2,0.5,2.0
COc1ccc(NC(=O)c2cccc(N3CCCS3(=O)=O)c2)c(OC)c1,6.1,·,7.0,-1.6,1.1
COc1cccc(NC(=S)N2CCCN(Cc3ccc(F)cc3)C2)c1,-13.9,?,-41.0*,-12.1,11.7
O=C(NCCCN1CCN(c2cccc(Cl)c2)CC1)c1ccc2nc(Cc3ccccc3)oc2c1,-6.7,·,-32.6*,-4.6,17.8
COc1ncccc1C(=O)N1CCC(n2nccc2NC(=O)CC(C)C)CC1,-10.7,-52.1*,-0.6,2.6,3.3
Cc1ccc(-c2cc(C(=O)Nc3cc(C)ccc3C)[nH]n2)c(O)c1,1.8,1.5,-36.9*,-8.6,-0.9
CCC(=O)N1c2ccc(S(=O)(=O)N3CCC(C)CC3)cc2CC1C (stereo unspecified),1.1,·,-21.1,4.7,2.8
O=C(N=c1ccn(-c2nc3ccccc3nc2NS(=O)(=O)c2ccccc2)cc1)c1cccs1,-2.6,1.9,7.1,-4.2,14.8
CN(C)C/C=C/C(O)(c1ccccc1)c1ccccc1,-2.7,-8.3,-8.2,-10.2,2.1
CCc1cc2cc(C)ccc2nc1SCC(=O)NNC(=O)c1ccco1,-6.0,2.2,11.5,·,33.9*
Cc1ccc(-c2onc(C)c2C)cc1S(=O)(=O)Nc1ccc(Cl)cn1,-23.2,·,19.8,-1.1,2.0
COc1ccc(NC(=O)CSc2nnc(-c3nonc3NC(C)=O)n2-c2ccccc2)cc1,7.8,·,-45.9*,1.2,-2.4
N=c1n(CCN2CCOCC2)c2ccccc2n1CC(O)COc1ccccc1 (stereo unspecified),-5.3,14.5,-10.4,-2.1,0.2
CCN1CCN(Cc2c(C)[nH]c3ccc(OC)cc3c2=O)CC1,3.4,-53.1*,-3.1,-5.7,2.5
Cc1nc(SCCOc2ccc(F)cc2)c2ccccc2n1,0.5,7.7,3.2,-11.1,33.6*
OCCN1CCN(Cc2ccc3ccccc3c2)CC1,-14.8,-16.1,1.4,-0.6,5.9
CCSc1ncc(/C=N/Nc2ccccc2)n1C,-11.2,-25.2,-4.2,10.2,0.8
Cc1ccc([C@H]2C(C(=O)O)=CC[C@@H](c3ccc(C(C)C)cc3)N2S(=O)(=O)c2ccc(C)cc2)cc1,-34.2,-63.8*,·,·,·
COc1cccc(N2CCN(Cc3ccco3)CC2)c1,-0.3,-6.2,-21.1,-6.2,2.5
